Results reported in PubChem BioAssay (NCATS).
“And” between values parts separate entries of the source, which are not always exact repeats. Identical values can stand only once. Results filed as inconclusive are left out. A structure can be active in one record and inactive in another. The source made the active and inactive calls. Unless noted, calls come from the whole dose curve; as a rule, active = well fitted curve in the direction sought with a large enough effect; inconclusive = small, poorly fitted or top-dose-only effect, or another doubt; inactive = no such curve, though single readings can be large; an effect the other way counts as inactive or inconclusive.

Legend:
[1] = Cell Viability - MRC5 (AID 434; calls by dose curve;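 note: potency is the fitted concentration of half-maximal effect; cells exposed to compound for 40 hours at 37 °C; potency reflects cytotoxicity seen as loss of intracellular ATP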); conditions: MRC5 lung fibroblast viability, qHTS
Procedure, shortened: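 ATP luminescence read-out (CellTiter-Glo, 20 min RT) after 40 hr, 37 °C compound exposure of 1500 MRC5 cells/well. Data normalized to DMSO (basal) and 100 uM tamoxifen (100% inhibition); AC50 from standard Hill equation.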

[2] = Cellular Toxicity (caspase-3) HepG2 (AID 654); conditions: HepG2 caspase-3 activation, luminescence; series mostly up to 92.2 µM;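 note: cells exposed to compound for 16 hours before reading; 0% = DMSO alone and 100% = caspase signal from 100 µM tamoxifen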
Procedure, shortened: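 Luminescent Caspase-Glo 3/7 readout after 16 hr compound exposure of human hepatocellular carcinoma HepG2 cells at 37 °C; qHTS concentration-response, normalized DMSO = 0%, 100 uM tamoxifen = 100%; AC50 by standard Hill equation.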

[3] = Cellular Toxicity (caspase-3) HUV-EC-C (AID 656); conditions: HUV-EC-C cells, caspase-3 activation (apoptosis); series mostly up to 92.2 µM
Procedure, shortened: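 HUV-EC-C cells (1000/well) in complete medium, compound-treated 16 h at 37 °C; caspase-3/7 activity read by Caspase-Glo 3/7 luminescence. Normalized to DMSO (basal) and 100 uM tamoxifen (100%); AC50 from Hill-equation concentration-response fits.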

[4] = Cellular Toxicity (caspase-3) SHSY5Y (AID 657); conditions: SH-SY5Y caspase-3 activation; series mostly up to 91.7 µM
Procedure, shortened: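 SH-SY5Y human neuroblastoma cells, 1500/well, exposed to compound for 16 hours at 37 °C in complete medium. Caspase-3/7 activity read by Caspase-Glo luminescence after 1 hr at room temperature, normalized to DMSO and 10 uM staurosporine; AC50 from Hill fit.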

[5] = Cellular Toxicity (caspase-3) BJ (AID 658); conditions: BJ fibroblasts, luminescence; Potency: caspase-3 activation; series mostly up to 91.7 µM
Procedure, shortened: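 qHTS, BJ fibroblasts, 1000 cells/well; 5 hr preincubation, 16 hr compound, 37 °C; Caspase-Glo 3/7 reagent, 1 hr RT; luminescence. DMSO = 0%, 10 uM staurosporine = 100%. Hill-equation AC50.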

[6] = Cellular Toxicity (caspase-3) MRC-5 (AID 659); conditions: MRC-5 cells, luminescence, normalized: DMSO 0%, 10 µM staurosporine 100%; series mostly up to 91.7 µM
Procedure, shortened: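 MRC-5 fibroblasts, 1500/well; 16 h cpd, 37 °C; Caspase-Glo 3/7, 1 h RT; lumi read. Norm: DMSO = 0%, 10 uM staurosporine = 100%. Hill-fit AC50 from qHTS conc-response.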

[7] = Cellular Toxicity (caspase-3) Mesangial (AID 660); conditions: mesangial cells, normalized: DMSO 0%, 100 µM tamoxifen 100%; series mostly up to 91.7 µM;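 note: cells exposed to compound for 16 h before the caspase read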
Procedure, shortened: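 Luminescent Caspase-Glo 3/7 readout (aminoluciferin substrate cleavage, 20 min RT) after 16 h compound exposure at 37 °C of normal human mesangial cells. Signal increase normalized between DMSO basal and 100 uM tamoxifen; Hill-equation AC50.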

[8] = Cellular Toxicity (caspase-3) SK-N-SH (AID 661); conditions: SK-N-SH caspase-3 activation, qHTS, DMSO as zero, staurosporine as full; series mostly up to 91.7 µM
Procedure, shortened: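 Luminescent Caspase-Glo 3/7 read-out after 16 hr compound exposure of SK-N-SH neuroblastoma cells at 37 °C. Signal increase normalized to DMSO (basal) and 10 uM staurosporine (100%); AC50 from Hill equation fits of qHTS concentration-response data.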

[9] = Cellular Toxicity (caspase-3) H-4-II-E (AID 663); conditions: H-4-II-E rat hepatoma; Potency: caspase-3 activation; series mostly up to 92.2 µM;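 note: cells exposed to compound for 16 hr before readout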
Procedure, shortened: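 H-4-II-E rat hepatoma, 1500 cells/well, 5 hr settle at 37 °C; compound 16 hr, 37 °C, complete medium; Caspase-Glo 3/7, 20 min RT; luminescence. DMSO = 0%, 100 uM tamoxifen = 100%; Hill-equation AC50.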

[10] = Cellular Toxicity (caspase-3) Hek293 (AID 664); conditions: HEK293 caspase-3 activation, DMSO = 0%, 100 µM tamoxifen = 100%; at 92.2 µM (top of the series);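 note: cells exposed to compound for 16 h at 37 °C before readout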
Procedure, shortened: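 Luminescent Caspase-Glo 3/7 readout (aminoluciferin release) in HEK293 cells after 16 h compound treatment, 37 °C. Normalization: DMSO = basal, 100 uM tamoxifen = 100% stimulation. Concentration-response fitted with standard Hill equation for AC50.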

[11] = Cellular Toxicity (caspase-3) N2a (AID 665); conditions: N2a cells, luminescence, normalized: DMSO 0%, 10 µM staurosporine 100%; series mostly up to 92.2 µM;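 note: compound exposure lasted 16 h at 37 °C before readout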
Procedure, shortened: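 Luminescent Caspase-Glo 3/7 readout in N2a mouse neuroblastoma cells after 16 h compound exposure at 37 °C. Signal scaled to DMSO (basal) and 10 uM staurosporine (100%). Concentration-response fitted with Hill equation for AC50.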

[12] = Cellular Toxicity (caspase-3) Renal Proximal Tubule (AID 667); conditions: renal proximal tubule cells, primary cells freshly taken from rat; Potency: caspase-3 activation; series mostly up to 91.7 µM;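 note: cells exposed to compound for 16 hours at 37 °C before detection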
Procedure, shortened: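 Freshly isolated primary rat kidney proximal tubule cells, 1000/well, treated 16 hr at 37 °C, then Caspase-Glo 3/7 luminescence after 1 hr. Normalized to DMSO and 10 uM staurosporine; AC50 from Hill fit.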

[13] = MultiTox-Fluor Cytotoxicity Assay - LYMP1-001 - Dead Cells (AID 946); conditions: LYMP1-001 lymphoblastoid cells, dead-cell protease fluorescence; series mostly up to 92.2 µM; note: potency is the fitted concentration of half-maximal effect
Procedure, shortened: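 Cytotoxicity as increased dead-cell protease fluorescence (bis-AAF-R110, 485/520 nm), read 60 min after MultiTox-Fluor reagent. Human lymphoblastoid line exposed 16 h; Hill-fitted AC50, with DMSO as 0% and 15 uM tetraoctylammonium bromide as 100%.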

[14] = MultiTox-Fluor Cytotoxicity Assay - LYMP1-003 - Live Cells (AID 962); conditions: LYMP1-003 lymphoblastoid cells, MultiTox-Fluor live-cell protease fluorescence; series mostly up to 92.2 µM;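 note: 0% = DMSO only and full loss = 92 µM tetraoctylammonium bromide; cytotoxic hits lower the live-cell protease signal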
Procedure, shortened: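 Readout: live-cell fluorescence (Ex/Em=405/510) from GF-AFC cleavage after 60 min MultiTox-Fluor reagent at room temperature. Lymphoblastoid LYMP1-003 cells, 16 hr compound treatment, 37 C. Concentration-response fitted to standard Hill equation for AC50.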

[15] = Cell Viability - LYMP1-003 - Assay at 24 hr (AID 963); conditions: LYMP1-003 lymphoblastoid cell viability; series mostly up to 92.2 µM;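 note: plate controls were DMSO only for no effect and tetraoctylammonium bromide positive control for full effect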
Procedure, shortened: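 CellTiter-Glo luminescence (intracellular ATP) read after 24 hr, 37 C compound exposure of 2500 LYMP1-003 human lymphoblastoid cells/well in complete medium; qHTS concentration series; AC50 via standard Hill equation.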

[16] = qHTS Assay for Identification of Small Molecule Inducers of Hypoxia Response (AID 2120; active = well fitted curve in the direction sought with a large enough effect in the signal ratio, with a control signal flat, not every such curve was filed as active; the % refers to the signal ratio; note: potency is the fitted concentration of half-maximal effect; for activation: 0% is about no effect); conditions: hypoxia response reporter cells, beta-lactamase ratio readout; series mostly up to 104 µM
Procedure, shortened: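 Read-out: CCF4 FRET emission ratio 460nm/530nm (excitation 405nm), converted to %Activity, with AC50 fitted across a compound titration. ME-180 cells carried an HRE-driven beta-lactamase reporter; compound exposure 17 h, 37 degrees C.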

[17] = qHTS assay for small molecule agonists of the antioxidant response element (ARE) signaling pathway measured by Nrf2-dependant transcriptional activity - cell viability counter screen (AID 720653; active = well fitted curve in the direction sought with a large enough effect in the repeat runs; an effect the other way counts as inactive or inconclusive; note: potency is the fitted concentration of half-maximal effect; for max response: % is set by controls: 0 for no effect and ±100 for the full control effect); conditions: ARE-bla HepG2 viability, CellTiter-Glo ATP luminescence, 16 h; max response: active compounds read low
Procedure, shortened: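 ARE-bla HepG2 cells treated with compounds for 16 h at 37C; this counter screen measures viability as intracellular ATP by CellTiter-Glo luminescence after 30 min at room temperature.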

[18] = qHTS assay for cell viability of HEK293 cells (AID 743288); conditions: ATP luminescence (CellTiter-Glo), 18 h; max response: active compounds read low; note: nearly all actives have a fitted effect of over 50% in size; note: potency is the fitted concentration of half-maximal effect; for max response: % is set by controls: 0 for no effect and ±100 for the full control effect
Procedure, shortened: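 Steps: plate 2,000 parental HEK293 cells per well; incubate ≥5 h, 37 C; add compounds in DMSO; incubate 18 h, 37 C; add CellTiter-Glo; wait 30 min at room temperature; read luminescence.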

[19] = qHTS assay for cell viability of the p53RE-bla HCT-116 cell line (AID 743292); conditions: p53RE-bla HCT-116 viability, ATP luminescence, 16 h; series mostly up to 95 µM; note: % is set by controls: 0 for no effect and ±100 for the full control effect; nearly all actives have a fitted effect of over 55% in size
Procedure, shortened: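 Luminescent ATP quantitation (CellTiter-Glo) served as the viability read-out; reagent was added after 16 h compound exposure at 37 C and read after 30 min at room temperature. Cells: p53RE-bla HCT-116, 4,000 per well.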

[20] = molecular target: Peroxisome proliferator-activated receptor alpha (Homo sapiens) (UniProt Q07869); assay: qHTS assay for small molecule agonists of the peroxisome proliferator-activated receptor alpha (PPARalpha) signaling pathway (AID 651778); conditions: PathHunter PPARalpha complementation, chemiluminescence, 6 h; max response: active compounds read high; note: % of control where 0% means no effect
Procedure, shortened: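 Enzyme-fragment complementation assay in which ligand-bound PPARalpha translocates and forms an active enzyme that generates chemiluminescence. Cells were plated overnight, exposed to compound for 6 hr at 37 C, and then given detection reagent for 60 min at room temperature.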

Sequence of Peroxisome proliferator-activated receptor alpha (Homo sapiens) (Q07869 whole entry, looked up, the tested form may be a part): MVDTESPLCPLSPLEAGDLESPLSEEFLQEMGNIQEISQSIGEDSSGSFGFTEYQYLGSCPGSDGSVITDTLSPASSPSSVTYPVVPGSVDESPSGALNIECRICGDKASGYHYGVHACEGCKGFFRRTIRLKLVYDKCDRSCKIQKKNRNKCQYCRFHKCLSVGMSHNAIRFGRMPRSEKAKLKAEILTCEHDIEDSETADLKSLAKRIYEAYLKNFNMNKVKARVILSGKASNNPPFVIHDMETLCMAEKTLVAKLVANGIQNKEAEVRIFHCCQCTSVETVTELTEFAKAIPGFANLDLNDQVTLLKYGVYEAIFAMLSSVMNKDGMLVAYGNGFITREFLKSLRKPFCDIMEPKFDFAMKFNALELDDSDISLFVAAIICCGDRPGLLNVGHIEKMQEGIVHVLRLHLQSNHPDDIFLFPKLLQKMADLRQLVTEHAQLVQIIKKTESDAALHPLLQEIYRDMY

c1ccc(Nc2cccc3ccccc23)cc1
inactive: Potency [1] > 92 µM | Potency [2] | Potency [3] | Potency [4] | Potency [5] | outcome [6] | outcome [7] | outcome [8] | Potency [9] | caspase-3 activation [10] 4.83% | outcome [11] | Potency [12] | Potency [13] | Potency [14] | Potency [15] | Potency [16] | max response [17] -11.3% and -26.9% | max response [18] -6.95% and -18% | Potency [19]

Cc1c2ccccc2c(C)c2c1ccc1ccccc12
inactive: Potency [2] | Potency [3] | Potency [4] | Potency [5] | outcome [6] | outcome [7] | outcome [8] | Potency [9] | caspase-3 activation [10] 2.33% | outcome [11] | Potency [12] | Potency [14] | Potency [15] | max response [20] 2.82% and -0.29% | max response [17] -7.46% | max response [18] -28% | Potency [19]
active: Potency [1] 17.9 µM | Potency [16] 44.7 µM | Potency [17] 44.7 µM | Potency [18] 44.7 µM

Cc1ccc(S(N)(=O)=O)cc1
inactive: Potency [1] > 92 µM | Potency [2] | Potency [3] | Potency [4] | Potency [5] | outcome [6] | outcome [7] | outcome [8] | Potency [9] | caspase-3 activation [10] -1.71% | outcome [11] | Potency [12] | Potency [13] | Potency [14] | Potency [15] | Potency [16] | max response [20] -6.35% and -0.652% | max response [17] 3.25% and -8.35% | max response [18] -5.31% and -1.83% | Potency [19]

O=[N+]([O-])c1cc(Cl)c(Cl)c(Cl)c1Cl
inactive: Potency [1] > 92 µM | Potency [2] | Potency [3] | Potency [4] | Potency [5] | outcome [6] | outcome [7] | outcome [8] | Potency [9] | caspase-3 activation [10] 2.6% | outcome [11] | Potency [12] | Potency [14] | Potency [15] | Potency [16] | max response [20] -1.46% | max response [17] -4.59% | max response [18] -2.48% | Potency [19]
active: Potency [13] 25.1 µM

O=[N+]([O-])c1cccc(I)c1
inactive: Potency [1] > 92 µM | Potency [2] | Potency [3] | Potency [4] | Potency [5] | outcome [6] | outcome [7] | outcome [8] | Potency [9] | caspase-3 activation [10] -1.61% | outcome [11] | Potency [12] | Potency [13] | Potency [14] | Potency [15] | Potency [16] | max response [20] -0.601% | max response [17] 2.94% | max response [18] -9.2% | Potency [19]

S=C(NC1CCCCC1)NC1CCCCC1
inactive: Potency [1] > 92 µM | Potency [2] | Potency [3] | Potency [4] | Potency [5] | outcome [6] | outcome [7] | outcome [8] | Potency [9] | caspase-3 activation [10] 3.5% | outcome [11] | Potency [12] | Potency [13] | Potency [14] | Potency [15] | Potency [16] | max response [20] 1.4% | max response [17] -8.66% | max response [18] -15.2% | Potency [19]

O=C(O)/C=C/c1ccc(/C=C/C(=O)O)cc1
inactive: Potency [1] > 92 µM | Potency [2] | Potency [3] | Potency [4] | Potency [5] | outcome [6] | outcome [7] | outcome [8] | Potency [9] | caspase-3 activation [10] -11.2% | outcome [11] | Potency [12] | Potency [13] | Potency [14] | Potency [15] | Potency [16] | max response [20] -4.38% | max response [17] -1.74% | max response [18] -14.7% | Potency [19]

Oc1cc(Cl)cc(Cl)c1Cl
inactive: Potency [1] > 92 µM | Potency [2] | Potency [3] | Potency [4] | Potency [5] | outcome [6] | outcome [7] | outcome [8] | Potency [9] | caspase-3 activation [10] -0.269% | outcome [11] | Potency [12] | Potency [13] | Potency [14] | Potency [15] | Potency [16] | max response [20] 6.36% | max response [17] -7.11% | max response [18] -4.35% | Potency [19]
